Here are results for 1 sequence from PMC7862700, “An all-to-all approach to the identification of sequence-specific readers for epigenetic DNA modifications on cytosine”.

Holding throughout (assay): DAPPL (digital affinity profiling via proximity ligation, sequencing); 10 mM Tris-HCl pH 7.5, 50 mM NaCl, 1 mM DTT, 4% glycerol, room temperature, 30 min; GST-TFs on glutathione beads, 16-mer random dsDNA library, 0.1% formaldehyde crosslink after washing; high values mean tight binding
For one assay, the target named is T1, FLI1 (Homo sapiens, UniProt Q01543 1-452).
T1 sequence: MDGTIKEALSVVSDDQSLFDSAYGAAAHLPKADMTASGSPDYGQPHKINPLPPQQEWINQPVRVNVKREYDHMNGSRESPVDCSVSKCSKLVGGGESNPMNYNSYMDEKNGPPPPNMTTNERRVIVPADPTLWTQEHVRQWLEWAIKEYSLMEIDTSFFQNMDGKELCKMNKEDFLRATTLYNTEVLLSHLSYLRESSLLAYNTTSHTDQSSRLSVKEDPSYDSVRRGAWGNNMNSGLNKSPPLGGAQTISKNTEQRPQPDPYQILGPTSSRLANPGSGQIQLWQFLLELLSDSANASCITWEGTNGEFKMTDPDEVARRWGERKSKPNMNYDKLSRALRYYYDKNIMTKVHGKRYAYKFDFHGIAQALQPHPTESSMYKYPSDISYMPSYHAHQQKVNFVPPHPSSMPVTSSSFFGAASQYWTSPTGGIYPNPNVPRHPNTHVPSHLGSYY
Particulars: protein: recombinant; tags: N-terminal GST; dsDNA, one strand shown. The method, boiled down: (§1)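 Binding signal is given per hexamer as its read frequency for a factor divided by its frequency in the tag-only sample. GST-fused human transcription factors were expressed in yeast, captured on glutathione beads, barcoded with DNA and pooled with that sample, then incubated with 200 nmole of a 16-mer random double-stranded DNA library in Tris/NaCl/DTT/glycerol buffer for 30 min at room temperature. The pools were then washed, crosslinked, proximity-ligated, amplified by PCR and sequenced on an Illumina NextSeq500.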

The target in a further assay is T2, ELK1 (Homo sapiens, UniProt P19419 1-428).
T2 sequence: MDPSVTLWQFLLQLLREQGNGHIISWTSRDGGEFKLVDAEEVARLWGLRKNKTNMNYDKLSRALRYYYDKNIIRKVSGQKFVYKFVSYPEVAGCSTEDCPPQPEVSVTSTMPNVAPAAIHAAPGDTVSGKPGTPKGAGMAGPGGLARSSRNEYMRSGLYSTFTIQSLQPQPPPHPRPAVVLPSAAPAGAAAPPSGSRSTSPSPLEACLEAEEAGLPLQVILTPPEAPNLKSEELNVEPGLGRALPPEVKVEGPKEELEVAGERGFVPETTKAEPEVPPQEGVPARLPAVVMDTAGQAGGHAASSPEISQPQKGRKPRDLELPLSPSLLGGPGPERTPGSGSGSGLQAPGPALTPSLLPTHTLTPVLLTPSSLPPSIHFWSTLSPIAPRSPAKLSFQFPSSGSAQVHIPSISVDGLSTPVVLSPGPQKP
Particulars: protein: recombinant; tags: N-terminal GST; dsDNA, one strand shown. The method, boiled down:
as §1

The target in a further assay is T3, GABPA (Homo sapiens, UniProt Q06546 1-454).
T3 sequence: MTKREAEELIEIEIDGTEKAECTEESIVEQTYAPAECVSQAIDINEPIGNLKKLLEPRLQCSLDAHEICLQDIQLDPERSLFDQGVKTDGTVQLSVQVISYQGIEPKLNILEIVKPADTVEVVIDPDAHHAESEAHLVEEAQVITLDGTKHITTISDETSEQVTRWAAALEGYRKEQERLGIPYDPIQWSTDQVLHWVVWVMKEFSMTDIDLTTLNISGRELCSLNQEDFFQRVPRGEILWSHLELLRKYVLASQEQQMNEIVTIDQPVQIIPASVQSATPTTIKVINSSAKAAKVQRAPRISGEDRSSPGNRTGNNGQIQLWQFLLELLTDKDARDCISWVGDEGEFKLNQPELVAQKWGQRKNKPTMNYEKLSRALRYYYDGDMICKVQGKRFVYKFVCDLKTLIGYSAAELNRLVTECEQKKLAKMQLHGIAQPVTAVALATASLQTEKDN
Particulars: protein: recombinant; tags: N-terminal GST; dsDNA, one strand shown. Put shortly:
as §1

The next assay deals with T4, ERG (Homo sapiens, UniProt P11308 1-479).
T4 sequence: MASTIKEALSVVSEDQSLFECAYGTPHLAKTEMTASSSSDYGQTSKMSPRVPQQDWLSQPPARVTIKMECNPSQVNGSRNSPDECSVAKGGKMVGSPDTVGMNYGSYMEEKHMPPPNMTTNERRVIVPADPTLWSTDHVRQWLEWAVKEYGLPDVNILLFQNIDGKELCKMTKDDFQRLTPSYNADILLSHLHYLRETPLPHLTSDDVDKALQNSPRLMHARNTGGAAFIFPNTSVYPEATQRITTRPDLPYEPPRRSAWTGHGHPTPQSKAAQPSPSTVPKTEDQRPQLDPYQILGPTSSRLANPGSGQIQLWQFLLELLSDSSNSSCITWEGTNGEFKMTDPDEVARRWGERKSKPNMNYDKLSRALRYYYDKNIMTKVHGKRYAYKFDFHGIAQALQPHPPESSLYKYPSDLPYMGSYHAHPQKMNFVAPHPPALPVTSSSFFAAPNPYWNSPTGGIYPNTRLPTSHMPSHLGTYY
The conditions noted are these: protein: recombinant; tags: N-terminal GST; dsDNA, one strand shown. The method, boiled down:
as §1

Another assay deals with ELF1 (Homo sapiens, UniProt P32519 1-619). Particulars: protein: recombinant; tags: N-terminal GST; dsDNA, one strand shown. The method, boiled down: as §1
The next assay has as its target T5, EHF (Homo sapiens, UniProt Q9NZC4 1-300).
T5 sequence: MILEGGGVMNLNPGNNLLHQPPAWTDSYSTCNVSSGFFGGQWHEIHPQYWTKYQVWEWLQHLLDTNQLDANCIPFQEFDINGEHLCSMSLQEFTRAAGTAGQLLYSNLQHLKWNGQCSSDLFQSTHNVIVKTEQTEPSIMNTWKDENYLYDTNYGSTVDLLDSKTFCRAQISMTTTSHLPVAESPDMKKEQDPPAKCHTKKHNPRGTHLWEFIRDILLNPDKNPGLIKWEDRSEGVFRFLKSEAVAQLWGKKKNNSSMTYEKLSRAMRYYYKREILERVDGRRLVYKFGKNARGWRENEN
The conditions noted are these: protein: recombinant; tags: N-terminal GST; dsDNA, one strand shown. Put shortly:
as §1

For the next assay, the target named is SPI1 (Homo sapiens, UniProt P17947 1-270). Particulars: protein: recombinant; tags: N-terminal GST; dsDNA, one strand shown. Put shortly:
as §1

For another assay, the target named is SPIB (Homo sapiens, UniProt Q01892 1-262). Particulars: protein: recombinant; tags: N-terminal GST; dsDNA, one strand shown. Put shortly: as §1
The next assay concerns the target T6, ELK3 (Homo sapiens, UniProt P41970 1-407).
T6 sequence: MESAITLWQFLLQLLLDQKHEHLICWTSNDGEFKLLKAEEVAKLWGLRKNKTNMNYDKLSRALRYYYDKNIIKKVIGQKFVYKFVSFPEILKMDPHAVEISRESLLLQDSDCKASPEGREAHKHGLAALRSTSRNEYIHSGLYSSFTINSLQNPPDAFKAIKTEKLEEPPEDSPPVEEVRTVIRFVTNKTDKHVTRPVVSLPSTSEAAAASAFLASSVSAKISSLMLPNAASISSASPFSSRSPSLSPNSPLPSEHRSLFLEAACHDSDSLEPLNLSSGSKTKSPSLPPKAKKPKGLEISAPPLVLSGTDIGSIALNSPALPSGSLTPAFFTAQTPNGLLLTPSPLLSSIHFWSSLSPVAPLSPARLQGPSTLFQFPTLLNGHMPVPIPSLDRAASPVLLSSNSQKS
The conditions noted are these: protein: recombinant; tags: N-terminal GST; dsDNA, one strand shown. Put shortly: as §1

The next assay addresses T7, FEV (Homo sapiens, UniProt Q99581 1-238).
T7 sequence: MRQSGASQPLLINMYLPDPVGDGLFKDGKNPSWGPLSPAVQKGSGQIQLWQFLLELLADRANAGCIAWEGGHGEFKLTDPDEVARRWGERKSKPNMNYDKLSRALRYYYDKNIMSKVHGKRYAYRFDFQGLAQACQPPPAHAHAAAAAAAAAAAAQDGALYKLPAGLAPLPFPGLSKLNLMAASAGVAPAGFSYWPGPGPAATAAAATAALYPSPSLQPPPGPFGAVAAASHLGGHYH
Particulars: protein: recombinant; tags: N-terminal GST; dsDNA, one strand shown. Put shortly:
as §1

In a further assay the target is ETV5 (Homo sapiens, UniProt P41161 1-510). Particulars: protein: recombinant; tags: N-terminal GST; dsDNA, one strand shown. Put shortly:
as §1

The target of another assay is HSF1 (Homo sapiens, UniProt Q00613 1-529). The conditions noted are these: protein: recombinant; tags: N-terminal GST; chain copies: 3; dsDNA, one strand shown. Put shortly:
as §1

The next assay has as its target T8, SPIC (Homo sapiens, UniProt Q8N5J4 1-248).
T8 sequence: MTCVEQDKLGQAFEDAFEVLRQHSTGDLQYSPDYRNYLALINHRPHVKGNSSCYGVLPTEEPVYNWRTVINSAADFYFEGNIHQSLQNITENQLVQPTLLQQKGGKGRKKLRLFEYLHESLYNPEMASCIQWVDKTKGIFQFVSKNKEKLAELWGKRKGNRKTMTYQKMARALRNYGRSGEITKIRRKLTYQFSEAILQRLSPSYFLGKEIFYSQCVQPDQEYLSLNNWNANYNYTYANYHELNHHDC
Particulars: protein: recombinant; tags: N-terminal GST; dsDNA, one strand shown. The method, boiled down: as §1

In a further assay the target is ELF4 (Homo sapiens, UniProt Q99607 1-663). Particulars: protein: recombinant; tags: N-terminal GST; dsDNA, one strand shown. Put shortly:
as §1

For a further assay, the target named is T9, ELK4 (Homo sapiens, UniProt P28324-2 1-405).
T9 sequence: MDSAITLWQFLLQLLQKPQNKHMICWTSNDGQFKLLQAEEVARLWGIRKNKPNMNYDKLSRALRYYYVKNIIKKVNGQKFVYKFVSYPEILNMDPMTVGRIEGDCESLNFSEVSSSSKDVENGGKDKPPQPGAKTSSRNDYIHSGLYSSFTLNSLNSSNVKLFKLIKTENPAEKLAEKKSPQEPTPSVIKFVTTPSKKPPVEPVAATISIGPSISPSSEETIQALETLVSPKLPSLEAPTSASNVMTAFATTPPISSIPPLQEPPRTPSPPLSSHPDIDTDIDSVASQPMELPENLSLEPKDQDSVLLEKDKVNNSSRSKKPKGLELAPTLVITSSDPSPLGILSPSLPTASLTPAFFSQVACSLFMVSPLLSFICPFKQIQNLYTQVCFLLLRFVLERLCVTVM
The conditions noted are these: protein: recombinant; tags: N-terminal GST; dsDNA, one strand shown. Put shortly:
as §1

For a further assay, the target named is T10, ETV2 (Homo sapiens, UniProt O00321 1-342).
T10 sequence: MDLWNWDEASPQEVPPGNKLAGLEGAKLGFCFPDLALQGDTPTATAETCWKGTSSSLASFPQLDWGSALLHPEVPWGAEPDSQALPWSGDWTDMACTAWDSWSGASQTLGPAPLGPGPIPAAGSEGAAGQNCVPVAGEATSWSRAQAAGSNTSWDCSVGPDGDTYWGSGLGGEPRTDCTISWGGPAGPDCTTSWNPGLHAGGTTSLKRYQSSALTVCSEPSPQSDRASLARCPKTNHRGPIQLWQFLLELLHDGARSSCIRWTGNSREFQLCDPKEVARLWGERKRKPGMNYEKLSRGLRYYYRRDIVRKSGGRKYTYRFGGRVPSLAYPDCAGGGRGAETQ
Particulars: protein: recombinant; tags: N-terminal GST; dsDNA, one strand shown. The method, boiled down:
as §1

Another assay concerns the target T11, ELF3 (Homo sapiens, UniProt P78545 1-371).
T11 sequence: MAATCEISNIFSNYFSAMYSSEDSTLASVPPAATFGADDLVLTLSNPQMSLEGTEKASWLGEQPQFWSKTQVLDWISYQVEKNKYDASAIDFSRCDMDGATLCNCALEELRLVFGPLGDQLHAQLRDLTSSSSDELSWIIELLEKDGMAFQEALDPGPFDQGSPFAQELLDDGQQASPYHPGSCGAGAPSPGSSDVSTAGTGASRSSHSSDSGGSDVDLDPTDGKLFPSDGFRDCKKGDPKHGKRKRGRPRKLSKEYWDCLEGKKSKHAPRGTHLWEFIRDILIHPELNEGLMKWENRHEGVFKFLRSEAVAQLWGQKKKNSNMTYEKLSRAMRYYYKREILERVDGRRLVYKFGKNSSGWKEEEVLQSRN
The conditions noted are these: protein: recombinant; tags: N-terminal GST; dsDNA, one strand shown. The method, boiled down: as §1

In a further assay the target is CRX (Homo sapiens, UniProt O43186 1-299). The conditions noted are these: protein: recombinant; tags: N-terminal GST; dsDNA, one strand shown. Put shortly: as §1
In a further assay the target is ETV1 (Homo sapiens, UniProt P50549 1-477). Particulars: protein: recombinant; tags: N-terminal GST; dsDNA, one strand shown. Put shortly:
as §1

CRX, sequence (O43186 whole entry): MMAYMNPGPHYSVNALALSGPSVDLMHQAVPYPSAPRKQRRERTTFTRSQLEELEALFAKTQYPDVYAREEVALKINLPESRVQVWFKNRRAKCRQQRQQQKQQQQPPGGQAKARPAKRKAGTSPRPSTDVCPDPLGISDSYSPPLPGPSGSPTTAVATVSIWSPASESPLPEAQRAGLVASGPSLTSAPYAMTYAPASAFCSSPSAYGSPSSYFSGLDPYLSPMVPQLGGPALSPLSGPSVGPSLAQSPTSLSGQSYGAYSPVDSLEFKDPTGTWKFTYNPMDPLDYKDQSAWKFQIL
HSF1, sequence (Q00613 whole entry): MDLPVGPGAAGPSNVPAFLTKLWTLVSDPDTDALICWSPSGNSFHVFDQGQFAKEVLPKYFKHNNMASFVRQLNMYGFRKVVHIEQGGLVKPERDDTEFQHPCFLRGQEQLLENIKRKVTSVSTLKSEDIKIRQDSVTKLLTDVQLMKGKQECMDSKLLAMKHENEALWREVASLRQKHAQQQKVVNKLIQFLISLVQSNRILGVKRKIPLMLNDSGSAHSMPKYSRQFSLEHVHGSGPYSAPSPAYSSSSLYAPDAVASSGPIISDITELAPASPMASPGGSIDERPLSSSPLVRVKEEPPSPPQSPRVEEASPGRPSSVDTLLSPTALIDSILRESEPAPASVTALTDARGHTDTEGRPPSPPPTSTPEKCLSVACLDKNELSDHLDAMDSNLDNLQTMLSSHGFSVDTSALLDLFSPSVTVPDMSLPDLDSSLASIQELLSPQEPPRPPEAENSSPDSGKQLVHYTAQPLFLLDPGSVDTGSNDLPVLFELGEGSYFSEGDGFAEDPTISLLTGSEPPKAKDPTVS
SPIB, sequence (Q01892 whole entry): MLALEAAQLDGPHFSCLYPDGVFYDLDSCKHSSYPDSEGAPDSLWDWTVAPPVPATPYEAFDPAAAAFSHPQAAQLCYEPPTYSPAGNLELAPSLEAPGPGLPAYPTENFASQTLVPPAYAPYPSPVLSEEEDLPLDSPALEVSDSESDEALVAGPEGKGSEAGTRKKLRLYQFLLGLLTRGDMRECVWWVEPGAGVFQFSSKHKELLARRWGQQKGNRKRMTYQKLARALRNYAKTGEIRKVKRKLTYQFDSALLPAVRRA
ELF4, sequence (Q99607 whole entry): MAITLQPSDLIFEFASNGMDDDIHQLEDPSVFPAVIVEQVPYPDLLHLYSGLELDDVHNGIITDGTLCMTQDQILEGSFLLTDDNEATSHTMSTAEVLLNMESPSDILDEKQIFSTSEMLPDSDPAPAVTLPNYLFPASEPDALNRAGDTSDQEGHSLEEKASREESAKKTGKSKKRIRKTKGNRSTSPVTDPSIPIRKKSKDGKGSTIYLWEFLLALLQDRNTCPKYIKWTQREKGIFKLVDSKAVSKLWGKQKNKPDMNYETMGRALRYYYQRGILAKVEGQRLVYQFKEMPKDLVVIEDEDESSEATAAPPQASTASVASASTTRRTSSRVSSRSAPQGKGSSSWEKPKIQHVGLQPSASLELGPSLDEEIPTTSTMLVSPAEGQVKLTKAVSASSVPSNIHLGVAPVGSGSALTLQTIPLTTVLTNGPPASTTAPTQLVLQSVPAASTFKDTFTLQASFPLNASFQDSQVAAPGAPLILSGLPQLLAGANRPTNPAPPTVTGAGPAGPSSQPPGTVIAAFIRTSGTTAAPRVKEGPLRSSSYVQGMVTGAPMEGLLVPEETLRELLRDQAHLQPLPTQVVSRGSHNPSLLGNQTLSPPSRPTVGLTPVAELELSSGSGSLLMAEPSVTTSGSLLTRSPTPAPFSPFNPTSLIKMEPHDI
ETV1, sequence (P50549 whole entry): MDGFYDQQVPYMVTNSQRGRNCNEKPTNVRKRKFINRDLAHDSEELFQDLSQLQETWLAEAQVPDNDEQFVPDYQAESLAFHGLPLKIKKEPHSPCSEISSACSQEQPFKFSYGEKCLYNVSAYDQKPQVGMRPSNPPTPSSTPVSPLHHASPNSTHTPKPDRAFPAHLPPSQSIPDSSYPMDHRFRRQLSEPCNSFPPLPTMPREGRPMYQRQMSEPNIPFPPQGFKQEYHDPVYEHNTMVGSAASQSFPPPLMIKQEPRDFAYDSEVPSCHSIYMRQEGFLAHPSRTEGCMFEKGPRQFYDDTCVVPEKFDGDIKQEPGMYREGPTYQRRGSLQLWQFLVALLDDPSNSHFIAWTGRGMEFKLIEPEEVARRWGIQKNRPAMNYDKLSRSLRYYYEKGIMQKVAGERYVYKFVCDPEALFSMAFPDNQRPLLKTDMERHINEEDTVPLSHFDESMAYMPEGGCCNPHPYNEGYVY
ELF1, sequence (P32519 whole entry): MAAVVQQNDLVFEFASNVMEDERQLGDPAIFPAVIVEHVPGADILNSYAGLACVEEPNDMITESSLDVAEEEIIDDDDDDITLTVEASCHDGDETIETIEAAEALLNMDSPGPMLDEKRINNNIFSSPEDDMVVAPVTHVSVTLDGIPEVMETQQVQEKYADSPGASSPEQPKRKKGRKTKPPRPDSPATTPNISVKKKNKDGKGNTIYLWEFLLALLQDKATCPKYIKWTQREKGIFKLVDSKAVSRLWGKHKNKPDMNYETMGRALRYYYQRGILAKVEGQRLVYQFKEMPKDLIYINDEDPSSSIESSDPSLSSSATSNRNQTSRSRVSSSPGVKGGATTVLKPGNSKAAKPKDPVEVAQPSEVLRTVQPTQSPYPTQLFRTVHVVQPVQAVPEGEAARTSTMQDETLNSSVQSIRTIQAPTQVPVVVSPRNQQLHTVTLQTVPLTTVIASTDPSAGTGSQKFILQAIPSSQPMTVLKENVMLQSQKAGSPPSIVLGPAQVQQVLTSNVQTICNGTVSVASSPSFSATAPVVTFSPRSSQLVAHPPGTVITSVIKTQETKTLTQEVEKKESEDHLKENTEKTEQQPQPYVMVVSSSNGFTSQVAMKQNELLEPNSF
ETV5, sequence (P41161 whole entry): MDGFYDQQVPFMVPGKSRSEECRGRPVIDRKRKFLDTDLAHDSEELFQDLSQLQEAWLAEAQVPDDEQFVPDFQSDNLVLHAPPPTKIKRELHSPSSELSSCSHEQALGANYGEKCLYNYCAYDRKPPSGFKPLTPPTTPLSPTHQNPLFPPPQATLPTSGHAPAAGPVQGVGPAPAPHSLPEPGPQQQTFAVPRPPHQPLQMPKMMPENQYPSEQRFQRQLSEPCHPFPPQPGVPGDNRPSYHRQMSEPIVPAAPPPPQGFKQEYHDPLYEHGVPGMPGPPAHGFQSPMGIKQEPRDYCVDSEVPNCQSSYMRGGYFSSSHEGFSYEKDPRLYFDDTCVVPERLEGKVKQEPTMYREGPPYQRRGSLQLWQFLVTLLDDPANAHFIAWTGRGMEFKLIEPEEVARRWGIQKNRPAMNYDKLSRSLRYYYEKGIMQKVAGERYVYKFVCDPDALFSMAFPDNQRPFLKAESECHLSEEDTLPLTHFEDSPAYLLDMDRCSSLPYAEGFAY

For the sequence AAAATT, the binding signal with FLI1 was 1.35 fold enrichment (6-mer frequency, TF over GST control); with ELK1, 1.34 fold enrichment (6-mer frequency, TF over GST control); with GABPA, 1.38 fold enrichment (6-mer frequency, TF over GST control); in the assay with ERG it was 1.28 fold enrichment (6-mer frequency, TF over GST control); with ELF1, 1.34 fold enrichment (6-mer frequency, TF over GST control); in the assay with EHF it was 1.26 fold enrichment (6-mer frequency, TF over GST control). For the same sequence, the binding signal with SPI1 was 1.32 fold enrichment (6-mer frequency, TF over GST control); in the assay with SPIB it was 1.45 fold enrichment (6-mer frequency, TF over GST control); with ELK3, 1.33 fold enrichment (6-mer frequency, TF over GST control); in the assay with FEV, 1.29 fold enrichment (6-mer frequency, TF over GST control); in the assay with ETV5, 1.4 fold enrichment (6-mer frequency, TF over GST control); in the assay with HSF1, 1.73 fold enrichment (6-mer frequency, TF over GST control). In addition, the binding signal is 1.2 fold enrichment (6-mer frequency, TF over GST control) with SPIC; 1.41 fold enrichment (6-mer frequency, TF over GST control) in the assay with ELF4; 1.34 fold enrichment (6-mer frequency, TF over GST control) with ELK4; 1.54 fold enrichment (6-mer frequency, TF over GST control) with ETV2; 1.43 fold enrichment (6-mer frequency, TF over GST control) in the assay with ELF3; 1.46 fold enrichment (6-mer frequency, TF over GST control) with CRX. Besides, the binding signal in the assay with ETV1 is 1.36 fold enrichment (6-mer frequency, TF over GST control).
